# Sampled rows, rich in hits. Any-hit rate of the full collection: about 6.8%.
# DPM-DC inhibit: S. pneumoniae DPM-DC inhibition; calls only at 10 µM; AID 556; purified DPM-DC, PK/LDH coupled NADH fluorescence; 0.49% of 65,000 active;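 active = the 320 compounds with the highest percent inhibition in the single-dose primary screen, excluding strongly autofluorescent ones, cut at about 32% in these data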;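 also: kinetic rate of NADH fluorescence loss reporting ADP formed by the decarboxylase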
# MK inhibit: S. pneumoniae mevalonate kinase inhibition. purified MK, PK/LDH-coupled NADH absorbance 340 nm. inhibition, % at 10 µM. 0.48% of 65,000 active;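 active = ranked among the strongest by inhibition in the single 10 µM screen, a fixed top-ranked set picked for dose follow-up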
# PMK inhibit: blocks S. pneumoniae phosphomevalonate kinase | purified PMK, PK/LDH-coupled NADH absorbance 340 nm | inhibition, % at 10 µM | 0.49% of 65,000 active | AID 539;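 active = top-ranked compounds by inhibition in the single 10 µM screen, taking a fixed number of the strongest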;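 also: 0% = full reaction with DMSO carrier and 100% = background rate without enzyme reaction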
# A340 absorber: compounds absorbing at 340 nm | compound absorbance at 340 nm, fold over control | fold change at 10 µM | 65,000 tested, under 10 active | AID 708;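 active = at 10 µM dose, initial 340 nm absorbance at least 2 fold that of control wells; inactive = change under 2 fold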;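 also: initial absorbance extrapolated from kinetic A340 decline of NADH oxidation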
# Autofluor 339: intrinsic fluorescence of library compounds, ex339/em460 – biochemical, MLSMR library, data from DPM-DC assay, artefact control, profiling panel. compound autofluorescence, ex339/em460 nm, NADH buffer; hits give high values; 1 = no-compound wells, NADH background. fluorescence fold increase at 10 µM. 5.5% of 65,000 active. AID 709;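 active = at 10 µM, mean starting fluorescence two-fold or more over control wells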;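 also: signal is the first read of a kinetic run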
# NADH enzymes: blocks coupling enzymes of NAD/NADH assays; AID 774; 0.02% of 65,000 active; IC50, µM (doses to about 10 µM), without a hit: at the highest dose inhibition; coupled PK/LDH NADH assays, four targets;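 active = single-dose screening hits from any of four coupled enzyme assays that gave an IC50 when retested across doses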;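 also: the DPM-DC format reads NADH fluorescence rather than 340 nm absorbance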
# * = called active by the depositor; i = inactive; x = no result shown.
SMILES,DPM-DC inhibit,MK inhibit,PMK inhibit,A340 absorber,Autofluor 339,NADH enzymes
COc1cc2[nH]c(=O)n(-c3ccccc3)c(=O)c2cc1OC,x,2,0,1.1,2.1*,1%
O=c1cccc2n1CC1CC2CN(Cc2cccc(Cl)c2Cl)C1 (configuration not stated),i,6,2,1,1.1,3%
O=C1NC(=O)[C@]2(Cc3ccccc3N3CCN(c4ccccc4)CC32)C(=O)N1c1ccccc1 (some centres not stated),i,5,14,1,1.2,6%
O=C(CSc1ccccc1)N1CCC2(CC1)OCCO2,i,9,10,1,1,8%
COCCOC(=O)c1c(N)n(Cc2ccccc2)c2nc3ccccc3nc12,x,10,12,1.1,3.9*,11%
Cn1c2ccccc2c2c(C(=O)N3CCC4(CC3)OCCO4)cn(C3CCCCC3)c(=O)c21,x,1,19,1.1,2.1*,10%
O=c1c2ccccc2nc(N2CCCC2)n1-c1ccc(Cl)cc1,i,1,0,1,3.3*,4%
Cn1c(C(=O)N2CCC3(CC2)OCCO3)cc2c(=O)n(C)c3ccccc3c21,i,0,14,1,1.1,2%
CCCCP(=O)(O)c1ccccc1,i,5,7,1,1.1,4%
CN(C)P1(N(C)C)=NC(C(F)(F)F)=NC(C(F)(F)F)=N1,i,6,0,1,1.1,2%
CCCCOCCCn1c(N)c(C(=O)OCCOC)c2nc3ccccc3nc21,x,12,5,1.1,2.3*,9%
Cc1cc(C)n2nc(SCC(=O)N3CCC4(CC3)OCCO4)nc2n1,i,1,20,0.98,0.97,8%
c1ccc2c(CN3CCCCCCC3)c[nH]c2c1,i,48*,12,1.1,1.1,20%
O=C1CCCC2C3CCCN4CCCC(CN12)C34 (configuration not stated),i,8,16,1,1.1,8%
COc1cc2[nH]c(=O)n(-c3cccc(Cl)c3)c(=O)c2cc1OC,i,1,0,1.1,1.6,2%
COCCCn1c(N)c(C(=O)NCCC(C)C)c2nc3ccccc3nc21,x,6,9,1,3.7*,8%
CCn1c(O)c(C(=O)CC2NCCc3ccccc32)c(=O)n(CC)c1=S (configuration not stated),i,12,2,1,1.1,5%
COCC(C)OC(=O)c1c(N)n(Cc2ccco2)c2nc3ccccc3nc12 (configuration not stated),x,1,9,1.1,2.3*,5%
CC1(C)CC2(CCO1)NCCN1C(=O)CSC12 (configuration not stated),i,6,1,1,1.2,2%
Cc1nc2c(c(C)nn2-c2ccccc2)c(C)c1CCC(=O)N1CCC2(CC1)OCCO2,i,0,11,0.98,3.6*,4%
Cc1cc(OCC(=O)NC2CCS(=O)(=O)C2)c2c3c(c(=O)oc2c1)CCC3 (configuration not stated),x,3,0,1.1,2.2*,2%
COc1ccc(N=C(C)c2c(O)n(C3CCCCC3)c(=O)[nH]c2=O)c(OC)c1,i,11,7,1,1.2,6%
c1ccc2c(CN3CCN(C4CCCCC4)CC3)c[nH]c2c1,i,9,0,1,1.2,3%
Nc1c(C(=O)NCc2ccco2)c2nc3ccccc3nc2n1Cc1ccc(F)cc1,x,4,3,1.1,2.2*,4%
Cc1nc2c(-c3ccccc3)c(C)nn2c(C)c1CCC(=O)N1CCC2(CC1)OCCO2,i,8,13,1.1,1.2,7%
SMILES,DPM-DC inhibit,MK inhibit,PMK inhibit,A340 absorber,Autofluor 339,NADH enzymes
Cc1nc2cc(-c3cccc(F)c3)nn2c(C)c1CCC(=O)N1CCC2(CC1)OCCO2,i,6,7,1,2.3*,5%
O=C(c1ccc2nc3ccc(Cl)cc3c(=O)n2c1)N1CCC2(CC1)OCCO2,x,0,7,1.1,3.3*,3%
Nc1ccc(S(=O)(=O)N2CC3CC(C2)c2cccc(=O)n2C3)cc1 (configuration not stated),i,0,0,1.1,1.1,0%
O=c1[nH]c(=O)n(CCC2=CCCCC2)c(O)c1C=NCc1cccnc1,i,13,15,0.98,1.1,9%
O=C(c1ccc2nc(-c3ccco3)c(-c3ccco3)nc2c1)N1CCC2(CC1)OCCO2,i,12,9,1,1.8,5%
CC(C)[C@H]1C(=O)N2CCC[C@H]2[C@]2(O)O[C@](NC(=O)[C@@H]3C=C4c5cccc6[nH]cc(c56)C[C@H]4N(C)C3)(C(C)C)C(=O)N12,i,9,0,0.98,2.4*,7%
O=C(C1CC(=O)N(C2CCCCC2)C1)N1CCC2(CC1)OCCO2 (configuration not stated),i,9,7,1,1.1,5%
CC(C)Cn1cc(C(=O)N2CCC3(CC2)OCCO3)c2c3ccccc3n(C)c2c1=O,x,8,14,1,4.3*,11%
COc1ccc(CC[n+]2cc(/N=C(\C)[O-])on2)cc1OC,i,3,5,1,1.5,2%
COc1ccc(Cn2c(N)c(C(=O)NCc3ccco3)c3nc4ccccc4nc32)cc1,x,0,2,1.1,4.9*,1%
CCCCCCOC(=O)c1ccccc1N,x,4,4,1.1,2.1*,4%
CC(=O)N1CCC2(CC1)CC(=O)c1cc(OCC(=O)N3CCN(C)CC3)ccc1O2,x,0,9,1,5.1*,5%
Cc1cccn2c(=O)c3cc(C(=O)N4CCC5(CC4)OCCO5)n(C)c3nc12,x,8,12,1.1,5*,10%
Cc1cc(OCc2nn[nH]n2)c2c3c(c(=O)oc2c1)CCC3,x,5,13,1.1,3.9*,9%
Cn1cc(C(=O)N2CCC3(CC2)OCCO3)c2c3ccccc3n(C)c2c1=O,i,1,9,1.1,3.4*,11%
O=C(CNS(=O)(=O)c1ccc(Br)s1)N1CCC2(CC1)OCCO2,i,0,14,1,1.1,5%
CN(C)c1nc(-c2ccccc2)[n+](C)s1,i,10,13,0.98,1,8%
CCOC(=O)c1c(N)n(Cc2ccco2)c2nc3ccccc3nc12,x,8,8,1.1,2.2*,8%

# Screens as filed in PubChem BioAssay.
